Screening results: PubChem BioAssay, National Center for Advancing Translational Sciences (NCATS)
Pol eta inh – inhibitors of human DNA polymerase eta; Q9Y253; recombinant Pol eta, fluorescent DNA replication assay; Potency, µM (series often up to 114 µM), inactives show at the highest dose activity change, negative = inhibition, actives largely listed as inhibitors; 390,000 tested, 1.2% active; note: % is set by controls: 0 for no effect and ±100 for the full control effect
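Pol eta at 10 nM preincubated with compounds 15 min at room temperature; reaction started with fluorescent substrate (50 nM final) and read kinetically at 0 and 10 min.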
Pol kappa inh – blocks human DNA polymerase kappa activity | Q9UBT6 | purified Pol kappa, fluorescent DNA synthesis assay, 10 min | Potency, µM (highest dose often 107 µM), without a hit: top-dose activity, negative = inhibition, hits mostly inhibitors | 400,000 tested, 0.53% active | AID 588579; note: % is set by controls: 0 for no effect and ±100 for the full control effect
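Fluorescent qHTS in 1536-well format: enzyme (10 nM) and compound sat 15 min at room temperature before 50 nM substrate (final) was added. Signal taken at 0 and 10 min; no-enzyme buffer wells were negative controls.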
WRN inhibitor – inhibitors of human WRN helicase. Q14191. WRN helicase unwinding, fluorescent forked duplex, kinetic. Potency, µM (series often up to 114 µM), without a hit: top-dose activity change, negative = inhibition, hits mostly inhibitors. 360,000 tested, 0.46% active. AID 651768; note: % is set by controls: 0 for no effect and ±100 for the full control effect; nearly all actives have a fitted effect of over 55% in size
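Screening of the MLSMR collection measured strand separation of a quenched forked DNA duplex (100 nM) by 20 nM WRN with 2 mM ATP, all final. Compounds were preincubated with enzyme 15 min at room temperature.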
POLI inh – inhibitors of human DNA polymerase iota | Q9UNA4 | Pol iota fluorescent replication assay, 10 min | Potency, µM (doses to about 115 µM), without a hit: at the top dose activity, negative = inhibition, most hits filed as inhibitors | 390,000 tested, 1% active
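Fluorescent replication assay read twice, at 0 min and 10 min after adding 50 nM (final) substrate. Enzyme (10 nM) and compounds were first incubated 15 min at room temperature; enzyme-free buffer wells were negative controls.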
POLB inh – DNA polymerase beta (human) inhibition; 340,000 tested, 1.3% active; Pol beta primer extension/strand displacement, fluorescence kinetic; Potency, µM (highest dose often 114 µM), for inactives: at the highest dose activity change, negative = inhibition, hits mostly inhibitors; P06746; note: % is set by controls: 0 for no effect and ±100 for the full control effect
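Pol beta (10 nM) and compounds were preincubated 15 min at room temperature, then 50 nM substrate (final) started primer extension/strand displacement. Reads were taken at 0 and 10 min; concentration-response data were fitted to a four-parameter Hill equation.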
FEN1 inh – blocks human flap endonuclease 1; Recombinant FEN1 flap cleavage, fluorescence, 15 min; Potency, µM (doses to about 114 µM), for inactives: at the top dose activity change, negative = inhibition, actives largely listed as inhibitors; P39748; 390,000 tested, 0.35% active; note: % is set by controls: 0 for no effect and ±100 for the full control effect; nearly all actives have a fitted effect of over 65% in size
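Potency values derive from four-parameter Hill fits of normalized qHTS data. The reaction used 10 nM FEN1 preincubated 15 min at room temperature with compound, then 50 nM DNA substrate, read at 0 and 15 min.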
Active calls of the source: *; [ ] = remark or other dose. Shown are actives, neighbours in structure and some others; about 2.4% of the full set was active somewhere. Calls come from the whole dose curve; as a rule, active = well fitted curve in the direction sought with a large enough effect; inconclusive = small, poorly fitted or top-dose-only effect, or another doubt; inactive = no such curve, though single readings can be large; an effect the other way counts as inactive or inconclusive. Potency is the fitted concentration of half-maximal effect.

Cn1c2ccccc2c(=O)c2ccc(Cl)cc21 was read as Pol eta inh -4% and WRN inhibitor 0%.
`Cc1ccc(C)c(S(=O)(=O)N2CCN(C(=O)/C=C/c3ccco3)CC2)c1` gave Pol eta inh 35µM*, Pol kappa inh 50µM*, WRN inhibitor -25%, POLI inh 28µM* and FEN1 inh -31%.
For O=C(N/N=C\C=C\c1ccco1)c1cncc(Br)c1 the results were Pol eta inh inconclusive, Pol kappa inh 89µM*, WRN inhibitor inconclusive, POLI inh 20µM*, POLB inh inconclusive and FEN1 inh -15%.
C/C(=N\NC(=O)c1cnccn1)c1ccc([N+](=O)[O-])cc1 was read as Pol eta inh -17%, Pol kappa inh 3%, WRN inhibitor 10%, POLI inh 16%, POLB inh 11% and FEN1 inh -2%.
`c1cncc(CNc2ncnc3ccc(-c4ccoc4)cc23)c1` gave Pol eta inh -4%, Pol kappa inh inconclusive, POLI inh 31% and FEN1 inh -1%.
`COCCN1Cc2cccc(C(=O)Nc3ccc(C(=O)OC)cc3)c2C1=O` gave Pol eta inh -25%, Pol kappa inh -5%, POLI inh 14%, POLB inh 10% and FEN1 inh -7%.
COc1ccc(NC(=O)[C@@H]2CCCN2S(=O)(=O)c2ccccc2F)cc1S(=O)(=O)N1CCCCC1 was read as Pol eta inh -5%, Pol kappa inh -9%, WRN inhibitor 0%, POLI inh 44% and FEN1 inh -4%.
Screening CC(C)CCOc1ccc(C(=O)Nc2sc3c(c2C#N)CCCCC3)cc1 returned Pol eta inh 8%, Pol kappa inh 89µM*, POLI inh -83%, POLB inh 7% and FEN1 inh inconclusive.
Cc1ccc(S(=O)(=O)Cc2ccc(C(=O)N3CCN(Cc4ccccc4)CC3)o2)cc1 was read as POLB inh 25µM*.
Screening COc1ccc2nc(N=Nc3ccc(O)c4ccccc34)sc2c1 returned Pol eta inh inconclusive, Pol kappa inh -28%, WRN inhibitor -16%, POLI inh -2%, POLB inh 45µM* and FEN1 inh -19%.
`COc1ccc(/C=N/Nc2ccccc2C(=O)O)cc1Cn1cc([N+](=O)[O-])cn1` gave Pol eta inh -2%, Pol kappa inh -19%, WRN inhibitor -18%, POLI inh inconclusive, POLB inh -4% and FEN1 inh -3%.
CC(C)Oc1ccc(CNC(=O)c2cnc3sc(N4CCCCCC4)nn3c2=O)cc1 was read as Pol eta inh -5%, Pol kappa inh 0%, POLI inh 18%, POLB inh -8% and FEN1 inh 20%.
Screening Nc1nc(SCC(=O)Nc2ccc(OC(F)(F)F)cc2)[nH]c(=O)c1NC(=O)c1ccc(Br)o1 returned Pol eta inh inconclusive, Pol kappa inh -33%, WRN inhibitor -28%, POLI inh -11%, POLB inh 40µM* and FEN1 inh 0%.
COc1cccc(C2C3=C(N=c4s/c(=C\c5ccc(OCC(=O)O)cc5)c(=O)n42)c2ccccc2CC3)c1 (configuration not stated) was read as Pol eta inh 89µM*, Pol kappa inh -16%, WRN inhibitor -20%, POLI inh -4%, POLB inh inconclusive and FEN1 inh -17%.
Screening CCCN(CCC)c1ccc(/C=C/c2ccnc3ccccc23)cc1 returned Pol kappa inh -1%, POLI inh 24% and FEN1 inh -1%.
